High-throughput results deposited in PubChem by NMMLSC.
BoNT-F LC inh = BoNT F light chain protease inhibition | Multiplex microsphere protease cleavage assay, flow cytometry | inhibition, % at 10 µM | 360,000 tested, 0.22% active | AID 588497; in the data active = inhibition above about 35%, passing the limit was not always enough; inconclusive = no clear call, values can overlap the other calls; note: plate controls were buffer without enzyme for full effect and enzyme alone for no effect
Bead autofluor = counter-screen for toxin protease inhibitors: compound fluorescence; compound autofluorescence counterscreen, microsphere flow cytometry; active compounds read high; AID 624483; fluorescence intensity (concentration not given with the values); 360,000 tested, 3.1% active; in the data active = fluorescence intensity above about 16000; inconclusive = no clear call, values can overlap the other calls
BoNT-A LC inh2 = inhibitors of Botulinum neurotoxin A light chain protease. 360,000 tested, 0.17% active. inhibition, % at 10 µM. multiplex microsphere protease substrate cleavage, flow cytometry; note: plate controls were buffer without enzyme for full effect and enzyme alone for no effect
Anthrax LF prot = inhibitors of Bacillus anthracis lethal factor protease; P15917; multiplex microsphere protease cleavage assay, LF; inhibition, % at 10 µM; 360,000 tested, 0.12% active; note: plate controls were buffer without enzyme for full effect and enzyme alone for no effect
Starred values were filed as active, the others as inactive; u = inconclusive; ! = not confirmed by another sample. Sampled rows, rich in hits. Any-hit rate of the full collection: about 3.5%. Cut-off read from the data, not from the text of the source, unless noted: active = inhibition above about 30%; inconclusive = no clear call, values can overlap the other calls; inactive = below that.

SMILES	BoNT-F LC inh	Bead autofluor	BoNT-A LC inh2	Anthrax LF prot
CCOC(=O)Cn1nc(C)n(-c2ccc(C(C)C)cc2)c1=O	-5	16947*	-2	-4
O=C(COC(=O)c1cnccn1)c1ccc2c(c1)CCCC2	2	20610*	2	-5
CNc1nc(N)c([N+](=O)[O-])c(Nc2ccccc2OC)n1	-22	2859	-2	0
COc1ccc(CCn2c(=N)c(S(=O)(=O)c3ccccc3)cc3c(=O)n4ccccc4nc32)cc1	6	5759	3	2
CCOc1cccc2sc(=NC(=O)c3ccc(S(=O)(=O)N4CCOCC4)cc3)n(C)c12	3	22851*	3	0
CCOC(=O)c1cnc2c(C)cc(Cl)cc2c1N1CCN(C)CC1	-11	2969	0	-13
COc1cc2[nH]c(=S)n(Cc3cccs3)c(=O)c2cc1OC	0	4424	-1	-1
Cc1cc(C(=O)Nc2sc3c(c2C#N)CCC3)no1	0	22362*	2	-1
Cc1ccc(-n2c(C)cc(C(=O)COC(=O)c3c(C)noc3C)c2C)cc1	-3	23721*	0	-3
COc1cccc(NC(=O)Nc2cc(C)ccc2OC)c1	-2	2413	0	-1
Cn1c(CN2CCCCC2)nc2cc(NC(=O)c3cccc(Br)c3)ccc21	-8	8491	1	1
O=C(Nc1ccccc1Cl)c1cnccn1	-5	11658	0	-3
CCC(C)(C)NC(=O)CN(Cc1cccs1)C(=O)CNS(=O)(=O)c1ccc(C)cc1	-2	16739*	-1	-3
FC(F)(F)c1cccc(Cn2nnnc2-c2cccc(C(F)(F)F)c2)c1	-8	24655*	u	0
O=C(CSc1nnnn1-c1ccccc1)N1CCc2ccccc2C1	0	22363*	-1	-2
Brc1cccc(-c2cnc3n2CCCCC3)c1	6	2419	0	1
CC1(C)CC(N2CCOCC2)=CC(=[N+]2CCOCC2)C1	-3	4565	0	-6
Cc1ccc(NC(=S)N2CCC(N(C)CC3CCCO3)CC2)c(C)c1 (stereo not drawn)	12	19642*	10	2
CCC(=NCCCN(CC)CC)c1c(O)n(-c2ccccc2)c(=O)[nH]c1=O	-3	24318*	-2	1
CC(C)c1ccc(-c2cc(C(=O)N3N=C(C(F)F)CC3(O)C(F)F)c3ccccc3n2)cc1 (stereo not drawn)	-11	10436	-1	-7
Cc1cc2c(n1-c1ccc(Br)cc1)CC(C)(C)CC2=O	0	16349*	0	-2
COCc1[nH]nc2c1C(c1ccnc3ccccc13)C(C#N)=C(N)O2 (stereo not drawn)	0	16149*	0	-3
CCOc1cc(NC(=S)Nc2cccc(C)c2)c(OCC)cc1NC(=O)CC(C)C	-4	22828*	-1	-2
CCN1CCC2(CCNC2)C1 (stereo not drawn)	1	16425*	-1	-3
C=CCn1c(SCc2ccccc2)nc(O)cc1=O	-1	4153	1	0
SMILES	BoNT-F LC inh	Bead autofluor	BoNT-A LC inh2	Anthrax LF prot
Cn1ccc(/C=N/N=C2/NC(=O)CS2)n1	u	3474	1	-5
CCOc1ccc2nc(N3CCCCCC3)sc2c1	-4	16527*	0	-4
CC1Cc2ccccc2N1S(=O)(=O)c1cccc(C(=O)N2CCN(c3ncccn3)CC2)c1 (stereo not drawn)	1	4002	0	-7
COc1ccc(CNC(=O)CCc2c[nH]c3ccccc23)cc1	13	4079	-2	2
COc1ccc(NC(=O)C2CCN(S(=O)(=O)c3ccc4c(c3)CC(C)N4C(C)=O)CC2)c(OC)c1 (stereo not drawn)	0	5701	1	1
CCOC(=O)C1=CCN(S(=O)(=O)c2ccccc2C)C1c1cccc(Br)c1 (stereo not drawn)	-4	5480	0	0
CCOC(=O)c1c(NC(=O)CN2CCOCC2)sc(C(=O)NC)c1C	-3	22110*	-1	0
O=C(Nc1c(Cl)cc(Cl)cc1C(=O)NCCN1CCOCC1)c1cccc([N+](=O)[O-])c1	-4	2526	1	0
CC(C)CCn1c(CN2CCN(Cc3ccccc3)CC2)nc2c1c(=O)n(C)c(=O)n2C	-1	20587*	u	3
Cc1ccccc1-c1cc(C(=O)Nc2sc(C(=O)OC(C)C)c(C)c2C#N)c2ccccc2n1	1	16235*	2	-4
O=C(N1CCOCC1)C(F)(F)C(F)(F)C(F)(F)C(F)(F)C(=O)N1CCOCC1	0	20612*	u	0
S=C(NCc1ccco1)N1CCN(c2ccccc2Cl)CC1	-12	4538	-1	-1
CN(C)S(=O)(=O)n1cc(/C=C(\NC(=O)c2ccccc2Cl)C(=O)N2CCOCC2)c2ccccc21	-7	6048	-5	0
CCCC(=O)Nc1ccc2oc(-c3ccncc3)nc2c1	-1	16375*	0	-2
COc1cccc(OCCCN2CCN(S(=O)(=O)c3ccc(NC(C)=O)cc3)CC2)c1	-2	20823*	u	-3
Cc1cc(NC(=O)CCC(=O)N(CC(=O)NCC2CCCO2)c2cccc(F)c2)no1 (stereo not drawn)	-3	6022	-3	-2
COc1cc2c(Cc3ccccc3)cncc2cc1O	5	3422	0	-3
O=C(/C=C/c1cccc(Cl)c1)NCCc1ccccc1	-10	2655	0	-2
Cc1ccc(S(=O)(=O)N2CCN(C(=O)N3CCOCC3)C2c2ccc(N(C)C)cc2)cc1 (stereo not drawn)	6	21067*	u	-2
COc1ccc(C(=O)N2CCC(C)(C(=O)O)C2)c(OC)c1 (stereo not drawn)	-3	4145	-1	-6
OCCCNc1ncnc2sc3c(c12)CCN(Cc1ccccc1)C3	u	7833	35*	-24
O=C(c1ccc(F)cc1)c1c[nH]c(C(=O)NCCCN2CCOCC2)c1	-13	5926	0	-2
CCOc1cc(C2c3c(n[nH]c3C)C(=O)N2c2ccc(C)cc2)ccc1O (stereo not drawn)	2	23172*	1	-1
CN(C=O)c1cc([N+](=O)[O-])ccc1OCc1ccccc1	-1	4150	0	1
Cc1cc(C(=O)Nc2nc3ccc(S(C)(=O)=O)cc3s2)c(C)o1	0	22296*	2	-5
SMILES	BoNT-F LC inh	Bead autofluor	BoNT-A LC inh2	Anthrax LF prot
CC(C)NC(=O)C1CC(=O)N(CCc2ccc(F)cc2)C1 (stereo not drawn)	6	3350	1	-4
O=C(NCCc1nc2ccccc2[nH]1)C1CCC(=O)N(CCc2cccc(F)c2)C1 (stereo not drawn)	-7	5080	-1	1
CCc1ccccc1N(C)S(=O)(=O)c1ccc(-c2cc(C)no2)s1	2	5226	1	-1
O=C(O)CCCCCNC(=O)CCn1nnc2ccccc2c1=O	6	21187*	u	-2
CS(=O)(=O)NC1CCN(Cc2ccccc2)CC1	-5	22396*	u	1
Cc1ccc(-n2c(Cc3cccs3)nnc2SCC(N)=O)cc1	0	16452*	u	-1
O=C(C1CC1)N1CCN(c2ccc(F)cc2)CC1	15	3672	0	-12
CCCN(C(=O)/C=C/c1ccc(S(=O)(=O)N(CC)CC)cc1)C1CCS(=O)(=O)C1 (stereo not drawn)	-5	3504	0	2
O=C(Cc1cccc(C(F)(F)F)c1)NCC(=O)Nc1cc(Cl)ccc1Cl	0	5710	0	-1
COc1cc(/C=C2/SC(=S)N(CC(=O)Nc3cccnc3)C2=O)cc(OC)c1OC	30	2639	31*	15
